According to PubChem BioAssay (NCATS):
Where “and” joins values, the source holds several entries; their conditions need not be identical. Identical values can stand only once. Records with an inconclusive call do not appear. A call without a number means that no potency is given here. Calls of active or inactive are those of the source. Unless noted, the call rests on the fitted dose curve; in most records, active means well fitted curve in the direction sought with a large enough effect; inconclusive means small, poorly fitted or top-dose-only effect, or another doubt; inactive means no such curve, though single readings can be large; an effect the other way counts as inactive or inconclusive.

Key:
[1] = Cell Viability - LYMP2-001 (AID 921); further: nearly all actives have a fitted effect of over 70% in size
Method in brief: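 Human lymphoblastoid cells (Coriell), 2500 per well, were preincubated 5 hr at 37 C, then exposed to compounds in complete medium for 24 hr at 37 C. Cellular ATP was read by CellTiter-Glo luminescence; AC50 from Hill fits of concentration-response data.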

[2] = Cell Viability - LYMP1-003 - Assay at 40 hr (AID 964); further: nearly all actives have a fitted effect of over 60% in size; further: potency means the concentration at half of the fitted maximal effect
Method in brief: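 Human lymphoblastoid LYMP1-003 cells, 2500/well in complete medium, rested 5 hr at 37 C, then exposed to compounds for 40 hr at 37 C. Viability read as intracellular ATP by CellTiter-Glo luminescence; AC50 from Hill fits of concentration-response data.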

[3] = Cell Viability - LYMP2-017 (AID 972); further: nearly all actives have a fitted effect of over 55% in size
Method in brief: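 Human lymphoblastoid cells (2500/well) were seeded in complete medium, held 5 hr at 37 C, then exposed to compounds for 24 hr at 37 C. Intracellular ATP was read by CellTiter-Glo luminescence after 30 min at room temperature, with AC50 values from Hill-equation fits.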

[4] = Cell Viability - LYMP2-008 (AID 980); further: nearly all actives have a fitted effect of over 60% in size
Method in brief: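 Human lymphoblastoid cells (2500/well) were plated, held 5 hr at 37 C, then exposed to compounds for 24 hr at 37 C in complete medium. Intracellular ATP was read by CellTiter-Glo luminescence; AC50 from Hill-fitted concentration-response.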

[5] = Cell Viability - LYMP2-014 (AID 983); further: nearly all actives have a fitted effect of over 50% in size
Method in brief: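 Human lymphoblastoid cells (2500/well) were pre-incubated 5 hr at 37 C, then exposed to compounds in complete medium for 24 hr at 37 C. Intracellular ATP was read by CellTiter-Glo luminescence after 30 min at room temperature; AC50 from Hill fits.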

[6] = qHTS assay for small molecule antagonists of peroxisome proliferator-activated receptor delta signaling (AID 588535; active means well fitted inhibition curve with a large enough effect in the signal ratio, with a control signal flat, not every such curve was filed as active; the % refers to the signal ratio;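 on max response: cells co-treated with a PPAR-delta agonist as stimulator during compound exposure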); conditions: HEK293T PPARd-UAS-bla, beta-lactamase FRET ratio, 18 h; 460 nm channel
Method in brief: (§1)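 Cells were seeded at 4000 per well in assay medium containing 2% charcoal/dextran FBS and held 5 hrs at 37 C. Compounds were then added for 18 hrs. CCF4 substrate was applied for 2 hrs at room temperature before fluorescence reading.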

[7] = target: Peroxisome proliferator-activated receptor delta (Homo sapiens) (UniProt Q03181); test: as above
Peroxisome proliferator-activated receptor delta (Homo sapiens), sequence (Q03181 whole entry, looked up): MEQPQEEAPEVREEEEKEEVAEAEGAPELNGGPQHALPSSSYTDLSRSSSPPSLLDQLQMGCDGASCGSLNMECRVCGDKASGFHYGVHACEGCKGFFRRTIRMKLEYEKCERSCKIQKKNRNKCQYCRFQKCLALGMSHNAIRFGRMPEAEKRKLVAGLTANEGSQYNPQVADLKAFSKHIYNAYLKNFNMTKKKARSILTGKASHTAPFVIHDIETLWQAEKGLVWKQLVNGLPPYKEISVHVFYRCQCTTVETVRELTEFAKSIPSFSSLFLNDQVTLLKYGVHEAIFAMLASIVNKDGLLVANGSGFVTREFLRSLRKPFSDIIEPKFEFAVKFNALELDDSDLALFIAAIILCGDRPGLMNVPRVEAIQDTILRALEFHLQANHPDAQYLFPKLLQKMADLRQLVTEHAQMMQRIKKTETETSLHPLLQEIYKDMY
Method in brief: as §1

[8] = target: Vitamin D3 receptor (Homo sapiens) (UniProt P11473); test: qHTS assay for small molecule antagonists of vitamin D receptor signaling (AID 588541; calls by dose curve;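 further: receptor activated by calcitriol during compound treatment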)
Vitamin D3 receptor (Homo sapiens), sequence (P11473 whole entry, looked up): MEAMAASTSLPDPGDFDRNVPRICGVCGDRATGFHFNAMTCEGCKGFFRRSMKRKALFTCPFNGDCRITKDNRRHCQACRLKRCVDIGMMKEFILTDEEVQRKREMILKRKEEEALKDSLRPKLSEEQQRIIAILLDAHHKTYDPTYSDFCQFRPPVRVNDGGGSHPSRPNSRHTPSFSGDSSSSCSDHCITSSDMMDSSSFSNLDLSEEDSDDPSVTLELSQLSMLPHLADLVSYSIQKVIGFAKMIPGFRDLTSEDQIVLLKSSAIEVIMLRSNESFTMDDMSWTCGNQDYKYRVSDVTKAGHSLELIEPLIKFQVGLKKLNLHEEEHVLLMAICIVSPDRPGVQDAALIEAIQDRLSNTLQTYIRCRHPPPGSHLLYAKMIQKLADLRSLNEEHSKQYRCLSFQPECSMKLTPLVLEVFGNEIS
Method in brief: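 VDR-UAS-bla HEK293T cells in 2% charcoal-stripped FBS were stimulated with 1-alpha,25-dihydroxyvitamin D3 (3 nM final) plus compound for 16 h at 37 C. The beta-lactamase CCF4 readout was normalized to 50 nM agonist and DMSO, and Hill fits gave IC50.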

[9] = qHTS assay for small molecule antagonists of retinoid X receptor alpha signaling (AID 588546); conditions: HEK293T RXRa-UAS-bla, beta-lactamase ratio, antagonist mode; measured here: W530 green channel, cytotoxicity proxy;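 further: cells stimulated with 9-cis-retinoic acid as agonist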
Method in brief: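 Beta-lactamase reporter inhibition, read as CCF4 fluorescence ratio (ex 405, em 460/530 nm) after 2 h at RT. HEK293T UAS-bla cells, 2500/well, were stimulated with 9-cis-RA at 500 or 100 nM final alongside test compound for 18 h at 37 C.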

[10] = qHTS assay for small molecule activators of the p53 signaling pathway (AID 651743; active means well fitted activation curve with a large enough effect in the signal ratio, not every such curve was filed as active; the % refers to the signal ratio); conditions: HCT-116 p53RE-bla, beta-lactamase FRET ratio, 16 h; activation: stronger effect = higher value
Method in brief: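 HCT-116 p53RE-bla, 4,000 cells/well; 5 h settle; cpd/DMSO 16 h, 37 C; LiveBLAzer B/G 2 h RT; fluorescence intensity.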

[11] = qHTS assay for small molecule disruptors of the mitochondrial membrane potential - 5 hr assay (AID 651755; calls by dose curve; further: nearly all actives have a fitted effect of over 40% in size; further: potency means the concentration at half of the fitted maximal effect)
Method in brief: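 HepG2 cells (2,000/well), attached overnight, exposed to compound 5 hr at 37C, then Mito-MPS dye 30 min. Fluorescence read for monomers (490/535 nm) and aggregates (540/590 nm).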

[12] = qHTS assay for small molecule agonists of the antioxidant response element (ARE) signaling pathway measured by Nrf2-dependant transcriptional activity (AID 720636; active means well fitted curve in the direction sought with a large enough effect in the repeat runs; an effect the other way counts as inactive or inconclusive;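 further: HepG2 cells with an ARE-driven luciferase reporter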)
Method in brief: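 Attachment 6 hr at 37 C, then compound versus DMSO vehicle for 16 hr in ARE-luc HepG2 cells (1% dialyzed FBS); luminescence recorded 30 min after ONE-Glo addition at room temperature.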

[13] = qHTS assay for small molecule antagonists of the retinoid-related orphan receptor gamma (ROR-gamma) signaling pathway - cell viability counter screen (AID 720652; active means well fitted curve in the direction sought with a large enough effect in the repeat runs; an effect the other way counts as inactive or inconclusive;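 further: compound exposure lasted 16 hr before ATP read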; further: potency means the concentration at half of the fitted maximal effect)
Method in brief: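 Counter screen in CHO cells carrying TET-inducible ROR-gamma and an ROR response element-luciferase reporter; cells plated 5 hr, compound pinned, doxycycline added, then 16 hr at 37 C. Viability read as intracellular ATP by CellTiter-Glo luminescence.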

[14] = Cell Viability - Hek293 (AID 427;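 active means compounds whose dose-response curve shows a full or clear partial loss of cell viability, called from curve shape rather than a numeric limit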;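 further: potency means the concentration at half of the fitted maximal effect; cells exposed to compound for 40 hours at 37 °C before reading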); conditions: qHTS
Method in brief: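 Luminescent ATP read-out (CellTiter-Glo, 20 min RT) after 40 hr compound exposure at 37 °C in complete medium. Signal normalized to DMSO (basal) and 100 uM tamoxifen (100% inhibition); concentration-response fitted with the standard Hill equation to give AC50.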

[15] = Cellular Toxicity (caspase-3) Jurkat (AID 655); conditions: Jurkat caspase-3 activation, luminescence, DMSO = 0%, tamoxifen = 100%; at 92.2 µM (top of the series);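 further: cells exposed to compound for 16 h at 37 °C before reading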
Method in brief: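 Jurkat cells (5000/well) in complete medium were treated with compounds for 16 hr at 37 °C, then Caspase-Glo 3/7 luminescence was read after 20 min at room temperature. Data normalized to DMSO (basal) and 100 uM tamoxifen (100%); AC50 from Hill fit.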

[16] = MultiTox-Fluor Cytotoxicity Assay - LYMP1-003 - Dead Cells (AID 961); further: nearly all actives have a fitted effect of over 70% in size; further: potency means the concentration at half of the fitted maximal effect
Method in brief: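 Human lymphoblastoid LYMP1-003 cells (2500/well) were treated with compounds for 16 hr at 37 C in complete medium. Dead-cell protease release was read by bis-AAF-R110 fluorescence (Ex/Em 485/520). AC50 came from Hill fits, normalized to DMSO and 15 uM tetraoctylammonium bromide.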

[17] = Cell Viability - LYMP2-007 (AID 979);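 further: cells exposed to compound for 24 h before reading; nearly all actives have a fitted effect of over 60% in size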; further: potency means the concentration at half of the fitted maximal effect
Method in brief: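 Human lymphoblastoid cells (2500/well) were plated in complete medium, incubated 5 hr at 37 C, then exposed to compounds for 24 hr at 37 C. Intracellular ATP was read by CellTiter-Glo luminescence after 30 min at room temperature; AC50 from Hill fits.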

[18] = target: Estrogen receptor (Homo sapiens) (UniProt P03372); test: qHTS assay for small molecule antagonists of estrogen receptor alpha signaling (AID 588513; active means well fitted curve in the direction sought with a large enough effect in the signal ratio, with a control signal flat, not every such curve was filed as active; the % refers to the signal ratio)
Estrogen receptor (Homo sapiens), sequence (P03372 whole entry, looked up): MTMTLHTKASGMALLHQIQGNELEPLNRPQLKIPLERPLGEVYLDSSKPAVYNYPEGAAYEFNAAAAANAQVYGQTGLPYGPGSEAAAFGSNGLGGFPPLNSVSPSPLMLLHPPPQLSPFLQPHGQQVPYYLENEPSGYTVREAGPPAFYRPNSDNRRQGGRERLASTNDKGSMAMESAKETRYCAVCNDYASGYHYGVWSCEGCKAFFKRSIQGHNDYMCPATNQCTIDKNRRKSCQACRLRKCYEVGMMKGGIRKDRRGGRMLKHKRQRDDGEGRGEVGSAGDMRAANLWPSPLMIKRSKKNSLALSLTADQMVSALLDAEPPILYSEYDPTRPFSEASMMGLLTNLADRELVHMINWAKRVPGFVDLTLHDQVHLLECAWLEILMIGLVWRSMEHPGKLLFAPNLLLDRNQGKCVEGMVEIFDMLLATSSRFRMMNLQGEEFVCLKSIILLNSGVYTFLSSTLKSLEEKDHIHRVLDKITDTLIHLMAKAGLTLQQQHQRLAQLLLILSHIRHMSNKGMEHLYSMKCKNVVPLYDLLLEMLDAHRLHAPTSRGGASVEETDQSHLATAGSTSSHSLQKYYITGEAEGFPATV
Method in brief: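 ER-alpha-UAS-bla GripTite HEK 293 cells in medium with 2% charcoal/dextran-treated FBS were preincubated 4 h at 37 C, dosed with compound (1:2 titration), stimulated with 0.5nM 17-beta-estradiol for 18 h, then read by CCF4 beta-lactamase fluorescence.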

[19] = Cell Viability - LYMP2-009 (AID 968); further: nearly all actives have a fitted effect of over 55% in size; further: potency means the concentration at half of the fitted maximal effect

SMILES | Potency [1] | Potency [2] | Potency [3] | Potency [4] | Potency [5] | max response [6] | Potency [7] | outcome [8] | max response [9] | activation [10] | Potency [11] | outcome [12] | Potency [13] | Potency [14] | caspase-3 activation [15] | Potency [16] | Potency [17] | Potency [18] | Potency [19]
CCCCCCCCCc1ccc(O)cc1 | inactive | inactive | inactive | inactive | inactive | -9.37% and -27.9% | inactive | inactive | -16.1% | -1.55% (inactive) and -0.009% (inactive) | 16.8 µM (active) | inactive | 66.8 µM (active) | – | – | – | – | – | –
ClC1=C(Cl)C2(Cl)C3C4CC(C5OC45)C3C1(Cl)C2(Cl)Cl (configuration not stated) | – | 10 µM (active) | – | – | – | – | – | inactive | – | – | inactive | inactive | – | > 92 µM (inactive) | 28.4% (inactive) | 10 µM (active) | 31.6 µM (active) | inactive | –
CCc1cccc(CC)c1N(COC)C(=O)CCl | – | – | – | – | – | – | – | – | 18.2% | – | inactive | – | inactive | – | – | inactive | – | inactive | 50.1 µM (active)
COP(=S)(OC)Oc1ccc([N+](=O)[O-])cc1 | inactive | inactive | inactive | inactive | inactive | -15.9% | inactive | inactive | -15.3% and -6.14% | 0.285% (inactive) and 1.15% (inactive) | inactive | inactive | inactive | > 92 µM (inactive) | 4.38% (inactive) | inactive | inactive | inactive | inactive
COC(=O)NC(=S)Nc1ccccc1NC(=S)NC(=O)OC | inactive | – | inactive | inactive | inactive | -30.4% and 40.5% | inactive | inactive | 3.84% and -2.84% | 0% (inactive) and 3.95% (inactive) | inactive | inactive | inactive | > 92 µM (inactive) | 2.97% (inactive) | inactive | inactive | inactive | inactive
ClC(Cl)=C(c1ccc(Cl)cc1)c1ccc(Cl)cc1 | inactive | inactive | inactive | inactive | inactive | 6.36% and 34.1% | inactive | inactive | -0.142% and -15.3% | -3.15% (inactive) and -5.84% (inactive) and 6.09% (inactive) | inactive | inactive | – | > 92 µM (inactive) | 0.557% (inactive) and 1.81% (inactive) | – | inactive | inactive | inactive
